KB-3-1 tox: kills parental KB-3-1 adenocarcinoma cells. hit rate 1.4% among 400,000. Potency, µM (series often up to 46.1 µM), hits mostly cytotoxic. KB-3-1 viability, CellTiter-Glo ATP luminescence, 72 h; further: nearly all actives have a fitted effect of over 60% in size
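72 h, 37 °C compound treatment of KB-3-1 parental cells; CellTiter-Glo added, 10 min, luminescence read. Data corrected against DMSO-only plates and normalized before curve fitting.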
TDP1 cell CPT: DT40-hTDP1 cell growth loss with CPT; Potency, µM (titrated, usually from 46.2 µM), for the others: top-dose activity change, negative = growth inhibition, actives largely listed as inhibitors; chicken DT40 Tdp1-/-;hTDP1 cells + 20 nM CPT, ATP luminescence, 48 h; hit rate 12% among 420,000; further: nearly all actives have a fitted effect of over 55% in size
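Chicken DT40 Tdp1-/- cells complemented with human TDP1, 400 cells/well, exposed to compounds plus 20 nM camptothecin for at least 48 h at 37 C; viability read as ATP content by CellTiter-Glo luminescence.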
HT1080 IDH1KD tx: kills HT-1080 cells with IDH1 knockdown. HT-1080 IDH1 knockdown viability, ATP luminescence, 48 h. Potency, µM (doses to about 46.1 µM), for inactives: at the top dose activity, negative = toxicity, hits mostly cytotoxic. hit rate 2% among 360,000;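 further: 0% = DMSO wells and -100% = cell-free medium wells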
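HT-1080-IDH1KD cells (IDH1 knocked down), 750/well in RPMI with 5% FBS, treated with compound 48 h at 37 degrees C. Viability by CellTiter-Glo luminescence, normalised to DMSO and no-cell wells; concentration-response curves classed.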
TDP1 cell noCPT: qHTS for Inhibitors of human tyrosyl-DNA phosphodiesterase 1 (TDP1): qHTS in cells in absence of CPT | DT40 Tdp1-/- hTDP1 cells, no CPT, ATP luminescence, 48 h | Potency, µM (titrated, usually from 46.2 µM), for inactives: at the top dose activity change, negative = growth inhibition, most hits filed as inhibitors | hit rate 15% among 420,000; further: nearly all actives have a fitted effect of over 55% in size
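Camptothecin absent (DMSO only). Human TDP1-complemented DT40 knockout cells, 400 cells/well, 37 °C for minimum 48 hr; ATP measured via CellTiter-Glo, 30 min dark incubation, luminescence.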
KB-V1 cytotox: kills drug-selected multidrug resistant KB-V1 cells | hit rate 3.4% among 400,000 | AID 1347076 | Potency, µM (series often up to 46.1 µM), usual class: cytotoxic | KB-V1 MDR cells viability, CellTiter-Glo, 72 h; further: nearly all actives have a fitted effect of over 60% in size
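Drug-selected KB-V1 cells, grown in DMEM lacking phenol red with 10% FBS, receive compound titrations; after three days at 37 degrees C, surviving cell ATP is quantified by CellTiter-Glo luminescence and responses normalized and curve-fitted.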
HT1080NT lethal: kills 2HG-producing HT-1080-NT fibrosarcoma cells | HT-1080-NT fibrosarcoma viability, CellTiter-Glo ATP luminescence, 48 h | Potency, µM (series often up to 46.1 µM), for inactives: top-dose activity, negative = less viability, actives largely listed as cytotoxic | hit rate 1.6% among 360,000 | AID 686970;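 further: NT is the 2HG producing partner of a matched IDH1 knockdown line; 0% = DMSO-treated cells and -100% = media-only wells without cells; nearly all actives have a fitted effect of over 55% in size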
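750 cells/well, RPMI + 5% FBS; 2 h settle, compound pin-transfer, 48 h at 37 degrees C. CellTiter-Glo 10 min RT, luminescence. Normalized to DMSO and media-only wells.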
Active calls of the source: *. The list is not random: actives were taken first. Their share in the collection is about 19%. The call rests on the fitted dose curve; in most records, active means well fitted curve in the direction sought with a large enough effect; inconclusive means small, poorly fitted or top-dose-only effect, or another doubt; inactive means no such curve, though single readings can be large; an effect the other way counts as inactive or inconclusive. Unless noted, on the % scale 0 is the no-effect control and ±100 the full control effect; potency means the concentration at half of the fitted maximal effect.

What do the screens show for `COc1cccc(NC(=O)CN(C)C(=O)c2cc(-c3ccccc3)nn2-c2ccccc2)c1`?
KB-3-1 tox: inactive; TDP1 cell CPT: -1.3%; HT1080 IDH1KD tx: -0.7%; TDP1 cell noCPT: -5.4%; KB-V1 cytotox: inactive; HT1080NT lethal: -5.3%

How did COc1cccc(CNCc2ccc(OC)c3ccccc23)c1OC do in these assays?
KB-3-1 tox: inactive; TDP1 cell CPT: 20.6µM*; HT1080 IDH1KD tx: inconclusive; TDP1 cell noCPT: 16.4µM*; KB-V1 cytotox: inactive; HT1080NT lethal: inconclusive

How did CC(=O)Nc1nonc1-c1nnc(SCc2ccc(F)cc2Cl)n1C do in these assays?
KB-3-1 tox: inactive; TDP1 cell CPT: inconclusive; TDP1 cell noCPT: 14.6µM*; KB-V1 cytotox: inactive

What do the screens show for `CC(=O)Nc1ccc(NC(=O)CCc2c(C)nc3c(c(C)nn3-c3ccccc3)c2C)cc1`?
KB-3-1 tox: inactive; TDP1 cell CPT: -16.4%; TDP1 cell noCPT: -23.8%; KB-V1 cytotox: inactive

How did COc1ccc(OC(=O)CN2C(=O)C3C4CCC(C4)C3C2=O)cc1 (configuration not stated) do in these assays?
KB-3-1 tox: inactive; TDP1 cell CPT: 3.0%; HT1080 IDH1KD tx: 2.6%; TDP1 cell noCPT: inconclusive; KB-V1 cytotox: inactive; HT1080NT lethal: -1.6%

How did CCOC(=O)NC(=O)CSc1nnnn1-c1ccc(Cl)cc1 do in these assays?
KB-3-1 tox: inactive; TDP1 cell CPT: -21.3%; HT1080 IDH1KD tx: 0.0%; TDP1 cell noCPT: -8.1%; KB-V1 cytotox: inactive; HT1080NT lethal: 10.7%

How did O=C(CCN1C(=O)C2C3C=CC(C3)C2C1=O)N1CCN(c2cccc(Cl)c2)CC1 (configuration not stated) do in these assays?
KB-3-1 tox: inactive; TDP1 cell CPT: 16.4µM*; HT1080 IDH1KD tx: -2.2%; TDP1 cell noCPT: 16.4µM*; KB-V1 cytotox: inconclusive; HT1080NT lethal: -3.1%

Results for COc1ccc(Oc2ccc(N/C=C3/CCCC3=O)cc2)cc1 ?
KB-3-1 tox: inactive; TDP1 cell CPT: inconclusive; HT1080 IDH1KD tx: -13.5%; TDP1 cell noCPT: inconclusive; KB-V1 cytotox: inactive; HT1080NT lethal: -17.2%

How did CCOC(=O)C1CCCN(C(=O)c2[nH]c3ccccc3c2Sc2ccc(Cl)cc2)C1 (configuration not stated) do in these assays?
KB-3-1 tox: inconclusive; TDP1 cell CPT: inconclusive; TDP1 cell noCPT: inconclusive; KB-V1 cytotox: inactive

How did CN1C(=O)Nc2cccc3cccc1c23 do in these assays?
KB-3-1 tox: 1.03µM*; TDP1 cell CPT: -24.6%; HT1080 IDH1KD tx: -8.1%; TDP1 cell noCPT: inconclusive; KB-V1 cytotox: 0.461µM*; HT1080NT lethal: -17.4%

How did COc1ccc(-c2cc(=O)oc(-c3cccc(C)c3)n2)cc1 do in these assays?
KB-3-1 tox: inactive; TDP1 cell CPT: inconclusive; HT1080 IDH1KD tx: 17.3%; TDP1 cell noCPT: 18.4µM*; KB-V1 cytotox: inactive; HT1080NT lethal: 15.4%

What do the screens show for `CCc1ccc(-n2nc(C)c3c(C)cc(=O)n(CC(=O)Nc4cc(C)ccc4C)c32)cc1`?
KB-3-1 tox: inactive; TDP1 cell CPT: -8.3%; TDP1 cell noCPT: -16.3%; KB-V1 cytotox: inactive

What do the screens show for `CC(NCc1ccc(F)cc1)C(=O)Nc1cc(S(=O)(=O)N2CCCCC2)ccc1Cl` (configuration not stated)?
KB-3-1 tox: inconclusive; TDP1 cell CPT: inconclusive; HT1080 IDH1KD tx: -14.0%; TDP1 cell noCPT: inconclusive; KB-V1 cytotox: 16.4µM*; HT1080NT lethal: 0.0%

How did COc1ccc(NC(=O)c2cc3c(s2)-c2c(C)cccc2OC3)c(OC)c1 do in these assays?
KB-3-1 tox: inactive; TDP1 cell CPT: inconclusive; TDP1 cell noCPT: 23.1µM*; KB-V1 cytotox: inconclusive

What do the screens show for `COc1ccccc1C(=O)NCCNc1nc2cc(C)cc(C)c2cc1C#N`?
KB-3-1 tox: inactive; TDP1 cell CPT: inconclusive; HT1080 IDH1KD tx: 3.8%; TDP1 cell noCPT: 18.4µM*; KB-V1 cytotox: inactive; HT1080NT lethal: 4.8%

Source: PubChem BioAssay
